# Where “and” joins values, the source holds several entries; their conditions need not be identical. Identical values can stand only once. Unmarked numbers belong to inactive results. For part of these data: Results with a measured potency or affinity are listed apart. Calls of active or inactive are those of the source. Unless noted, the rule behind the calls is not given here.
# Legend:
# [1] = antimalarial activity against Dd2 strain (AID 2302;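 active = growth inhibition above 50% at the single 2 µM test dose, taken to imply half-maximal potency below 2 µM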;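 note: 0% = DMSO untreated growth and 100% = chloroquine plus artemisinin killed control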); conditions: P. falciparum Dd2 in RBCs, LDH growth readout, 72 h; at 2 µM; stronger effect = higher value
# [2] = human hepatoma cell viability loss – ATP luminescence, cytotoxicity control for P. falciparum antimalarial project, primary screen (AID 2303;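 active = inhibition above 50%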;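 note: 0% = DMSO wells and 100% = digitonin-killed cells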); conditions: HepG2 viability, 24-48 h, at 10 µM, stronger effect = higher value
# [3] = target: L-lactate dehydrogenase (Plasmodium falciparum (isolate CDC / Honduras)) (UniProt Q27743); experiment: PfLDH activity inhibition – cell lysate, 3D7 strain, counter-screen for P. falciparum growth inhibition project (AID 2304);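 note: 0% = vehicle and 100% = reference inhibitor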; conditions: P. falciparum 3D7 crude extract, LDH APAD/NBT absorbance; at 2 µM; stronger effect = higher value
# Sequence of L-lactate dehydrogenase (Plasmodium falciparum (isolate CDC / Honduras)) (Q27743 whole entry, looked up): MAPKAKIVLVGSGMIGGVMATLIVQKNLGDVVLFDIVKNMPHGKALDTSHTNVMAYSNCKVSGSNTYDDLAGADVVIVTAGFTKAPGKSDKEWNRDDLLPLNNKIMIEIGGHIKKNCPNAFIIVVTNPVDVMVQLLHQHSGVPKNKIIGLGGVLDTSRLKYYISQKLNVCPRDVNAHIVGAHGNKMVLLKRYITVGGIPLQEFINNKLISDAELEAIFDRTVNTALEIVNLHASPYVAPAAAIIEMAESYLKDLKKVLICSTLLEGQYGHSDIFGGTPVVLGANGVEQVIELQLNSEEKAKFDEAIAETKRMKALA
# [4] = inhibition of 3D7 malaria parasite growth – strain 3D7 (AID 2306);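 note: 0% = DMSO wells and 100% = chloroquine plus artemisinin control wells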; conditions: P. falciparum 3D7 erythrocytic growth, LDH absorbance, 72 h; at 2 µM; stronger effect = higher value
# [5] = target: Calcium-dependent protein kinase 1 (Plasmodium falciparum (isolate 3D7)) (UniProt P62344); experiment: PfCDPK1 kinase inhibitors, biochemical, TCAMS library (AID 1159585; cut-off not given, nearly all actives have IC50 up to about 0.98 µM;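 note: inhibitors leave more ATP so luminescence rises with inhibition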); conditions: recombinant PfCDPK1, Kinase-Glo ATP depletion luminescence
# Sequence of Calcium-dependent protein kinase 1 (Plasmodium falciparum (isolate 3D7)) (P62344 whole entry, looked up): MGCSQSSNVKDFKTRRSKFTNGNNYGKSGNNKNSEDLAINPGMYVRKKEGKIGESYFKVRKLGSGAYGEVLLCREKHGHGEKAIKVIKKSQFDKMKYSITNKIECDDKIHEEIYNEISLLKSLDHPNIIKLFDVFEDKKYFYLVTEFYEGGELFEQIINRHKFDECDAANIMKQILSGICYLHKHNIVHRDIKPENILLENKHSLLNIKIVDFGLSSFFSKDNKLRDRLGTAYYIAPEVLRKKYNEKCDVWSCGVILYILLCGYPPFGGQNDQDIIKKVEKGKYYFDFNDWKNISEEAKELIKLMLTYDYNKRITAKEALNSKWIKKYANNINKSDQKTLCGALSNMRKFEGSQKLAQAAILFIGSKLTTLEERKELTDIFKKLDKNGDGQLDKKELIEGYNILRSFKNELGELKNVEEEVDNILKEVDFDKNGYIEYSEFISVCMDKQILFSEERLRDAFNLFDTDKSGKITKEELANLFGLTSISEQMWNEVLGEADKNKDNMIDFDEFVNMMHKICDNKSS
# [6] = target: Plasmodium falciparum protein kinase 6 (PK6, PF3D7_1337100) (UniProt Q8IDW1); experiment: PfPK6 kinase inhibitors, biochemical, TCAMS library (AID 1159586); conditions: recombinant PfPK6, Kinase-Glo ATP depletion luminescence
# Sequence of Plasmodium falciparum protein kinase 6 (PK6, PF3D7_1337100) (Q8IDW1 1-305): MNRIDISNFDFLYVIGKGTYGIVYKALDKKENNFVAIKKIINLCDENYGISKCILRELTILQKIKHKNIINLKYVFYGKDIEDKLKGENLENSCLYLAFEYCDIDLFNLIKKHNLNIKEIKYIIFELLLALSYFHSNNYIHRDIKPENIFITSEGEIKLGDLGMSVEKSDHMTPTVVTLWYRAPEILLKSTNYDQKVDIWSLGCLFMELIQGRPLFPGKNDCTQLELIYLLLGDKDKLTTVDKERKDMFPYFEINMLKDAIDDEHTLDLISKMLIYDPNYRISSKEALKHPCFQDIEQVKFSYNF
# [7] = target: Protein kinase 7 (PK7), Plasmodium falciparum 3D7 (PF3D7_0213400) (UniProt Q7YTF7); experiment: inhibition of Plasmodium PK7 catalytic activity – biochemical, TCAMS antimalarial set, Kinase-Glo luminescence (AID 1159587); conditions: recombinant PfPK7, Kinase-Glo ATP depletion luminescence
# Sequence of Protein kinase 7 (PK7), Plasmodium falciparum 3D7 (PF3D7_0213400) (Q7YTF7 1-343): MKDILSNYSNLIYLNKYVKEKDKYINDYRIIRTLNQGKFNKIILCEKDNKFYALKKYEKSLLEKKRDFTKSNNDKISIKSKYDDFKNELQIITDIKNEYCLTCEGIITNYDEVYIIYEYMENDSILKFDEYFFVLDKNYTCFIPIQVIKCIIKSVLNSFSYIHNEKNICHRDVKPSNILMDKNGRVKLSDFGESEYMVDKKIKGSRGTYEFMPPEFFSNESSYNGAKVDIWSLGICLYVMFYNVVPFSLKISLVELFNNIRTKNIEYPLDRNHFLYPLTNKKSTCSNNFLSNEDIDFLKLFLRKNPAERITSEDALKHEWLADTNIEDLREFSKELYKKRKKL
# [8] = target: Calcium-dependent protein kinase 4 (Plasmodium falciparum (isolate 3D7)) (UniProt Q8IBS5); experiment: PfCDPK4 kinase inhibitors, biochemical, TCAMS library (AID 1159588; cut-off not given, nearly all actives have IC50 up to about 0.91 µM); conditions: recombinant PfCDPK4, Kinase-Glo ATP depletion luminescence
# Sequence of Calcium-dependent protein kinase 4 (Plasmodium falciparum (isolate 3D7)) (Q8IBS5 whole entry, looked up): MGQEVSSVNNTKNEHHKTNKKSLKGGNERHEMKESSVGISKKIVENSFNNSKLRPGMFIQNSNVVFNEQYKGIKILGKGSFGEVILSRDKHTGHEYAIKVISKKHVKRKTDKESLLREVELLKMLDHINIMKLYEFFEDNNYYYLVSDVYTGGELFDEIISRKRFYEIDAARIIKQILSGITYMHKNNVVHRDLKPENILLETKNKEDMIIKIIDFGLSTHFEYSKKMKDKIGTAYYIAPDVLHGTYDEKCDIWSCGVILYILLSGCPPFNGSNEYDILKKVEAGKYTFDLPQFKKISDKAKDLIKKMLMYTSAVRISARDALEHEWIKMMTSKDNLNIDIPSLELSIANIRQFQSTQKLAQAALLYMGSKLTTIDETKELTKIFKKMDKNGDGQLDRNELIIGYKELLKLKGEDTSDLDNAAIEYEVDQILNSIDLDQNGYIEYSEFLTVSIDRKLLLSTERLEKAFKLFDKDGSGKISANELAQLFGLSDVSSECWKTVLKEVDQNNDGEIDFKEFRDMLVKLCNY
# F380Y = experiment: BK channel mutant inhibitors and activators – cell-based, U2OS BacMam, thallium flux, beta subunits, selectivity assay, profiling panel (AID 1259406;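 active = thallium flux through the channel raised or lowered by more than 3 SD from vehicle-only wells, actives on both sides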;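 note: initial slope of Thallos dye fluorescence rise after thallium is added; log ratio against the mean of 0.3% DMSO vehicle wells on the same plate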); conditions: U2OS BacMam BK variants, at 30 µM
# F380Y/beta1 = experiment: as above; conditions: U2OS BacMam BK variants, at 30 µM
# F380Y/beta2Delta = experiment: as above; conditions: U2OS BacMam BK variants, at 30 µM
# F380Y/beta4 = experiment: as above; conditions: U2OS BacMam BK variants, at 30 µM
# [9] = target: Calcium-activated potassium channel subunit alpha-1 (Homo sapiens) + Leucine-rich repeat-containing protein 26 (Homo sapiens) (UniProt Q12791+Q2I0M4); experiment: as above; conditions: U2OS BacMam BK variants, F380Y/Slo1WT/gamma1, at 30 µM
# Sequence of Calcium-activated potassium channel subunit alpha-1 (Homo sapiens) + Leucine-rich repeat-containing protein 26 (Homo sapiens) (Q2I0M4 whole entry, looked up, one chain of several): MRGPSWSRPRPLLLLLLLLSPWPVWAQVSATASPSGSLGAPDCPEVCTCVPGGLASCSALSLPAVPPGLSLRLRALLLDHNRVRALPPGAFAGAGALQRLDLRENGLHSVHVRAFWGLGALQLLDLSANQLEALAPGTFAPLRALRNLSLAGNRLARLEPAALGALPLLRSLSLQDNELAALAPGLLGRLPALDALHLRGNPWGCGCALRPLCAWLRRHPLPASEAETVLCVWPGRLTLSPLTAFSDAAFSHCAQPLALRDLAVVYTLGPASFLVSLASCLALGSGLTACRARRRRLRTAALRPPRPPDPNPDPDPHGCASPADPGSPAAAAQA
# R275C = experiment: as above; conditions: U2OS BacMam BK variants, at 30 µM
# R275C/beta1 = experiment: as above; conditions: U2OS BacMam BK variants, at 30 µM
# R275C/beta2Delta = experiment: as above; conditions: U2OS BacMam BK variants, at 30 µM
# R275C/beta4 = experiment: as above; conditions: U2OS BacMam BK variants, at 30 µM
# R275C/Slo1WT/beta2 = experiment: as above; conditions: U2OS BacMam BK variants, at 30 µM
smiles,measurement,setting,value
COC(C(=O)OCCC1CCCN1C)(c1ccccc1)C1CCCCC1 (stereo not drawn),growth inhibition,[1],5%
same,inhibition,[2],3%
same,inhibition,[3],4%
same,growth inhibition,[4],100% (active)
same,outcome,[5],inactive
same,outcome,[6],inactive
same,outcome,[7],inactive
same,outcome,[8],inactive
COc1cccc(C(=O)C2CC2CN2CC=C(c3c(C)[nH]c4ccccc34)CC2)c1 (stereo not drawn),growth inhibition,[1],87% (active)
same,inhibition,[2],13%
same,inhibition,[3],-8%
same,growth inhibition,[4],92% (active)
same,outcome,[5],inactive
same,outcome,[6],inactive
same,outcome,[7],inactive
same,outcome,[8],inactive
CC(Cc1ccc(OCCCCOc2ccccc2)cc1)NCCCn1ccnc1 (stereo not drawn),growth inhibition,[1],101% (active)
same,inhibition,[2],100% (active)
same,inhibition,[3],0%
same,growth inhibition,[4],101% (active)
same,outcome,[5],inactive
same,outcome,[6],inactive
same,outcome,[7],inactive
same,outcome,[8],inactive
Cc1csc2sc(C=C(C#N)C#N)c(C)c12,log fold change Tl+ flux,F380Y,0.0324
same,log fold change Tl+ flux,F380Y/beta1,-0.023
same,log fold change Tl+ flux,F380Y/beta2Delta,0.0231
same,log fold change Tl+ flux,F380Y/beta4,0.00092
same,log fold change Tl+ flux,[9],0.0126
same,log fold change Tl+ flux,R275C,0.0225
same,log fold change Tl+ flux,R275C/beta1,0.0369
same,log fold change Tl+ flux,R275C/beta2Delta,0.00343
same,log fold change Tl+ flux,R275C/beta4,0.00359
same,log fold change Tl+ flux,R275C/Slo1WT/beta2,0.0163
O=C(NC1CCC(CN2CCC(c3c[nH]c4ccccc34)CC2)CC1)c1csc(-c2ccc(C(F)(F)F)cc2Cl)n1 (stereo not drawn),growth inhibition,[1],75% (active)
same,inhibition,[2],32%
same,inhibition,[3],-3%
same,growth inhibition,[4],99% (active)
same,outcome,[5],inactive
same,outcome,[6],inactive
same,outcome,[7],inactive
same,outcome,[8],inactive
CN(C)CCC(=O)c1ccccc1,growth inhibition,[1],5%
same,inhibition,[2],11%
same,inhibition,[3],-6%
same,growth inhibition,[4],100% (active)
same,outcome,[5],inactive
same,outcome,[6],inactive
same,outcome,[7],inactive
same,outcome,[8],inactive
O=c1c2ccccc2[nH]c(=S)n1-c1ccccc1,log fold change Tl+ flux,F380Y,-0.0122
same,log fold change Tl+ flux,F380Y/beta1,0.0064
same,log fold change Tl+ flux,F380Y/beta2Delta,0.0408
same,log fold change Tl+ flux,F380Y/beta4,0.0104
same,log fold change Tl+ flux,[9],0.0486
same,log fold change Tl+ flux,R275C,-0.0195
same,log fold change Tl+ flux,R275C/beta1,0.0238
same,log fold change Tl+ flux,R275C/beta2Delta,-0.000731
same,log fold change Tl+ flux,R275C/beta4,0.00834
same,log fold change Tl+ flux,R275C/Slo1WT/beta2,-0.0521
CC(Cc1ccc(NC(=O)[C@@H](C)NCCc2cccc(Cl)c2)cc1)NCCc1cccc(Cl)c1 (stereo partly drawn),growth inhibition,[1],54% (active)
same,inhibition,[2],99% (active)
same,inhibition,[3],-1%
same,growth inhibition,[4],99% (active)
same,outcome,[5],inactive
same,outcome,[6],inactive
same,outcome,[7],inactive
same,outcome,[8],inactive
Cc1ccc(S(=O)(=O)N2CN3CCN(C3)C2)cc1,log fold change Tl+ flux,F380Y,-0.028
same,log fold change Tl+ flux,F380Y/beta1,-0.0265
same,log fold change Tl+ flux,F380Y/beta2Delta,-0.0357
same,log fold change Tl+ flux,F380Y/beta4,0.048
same,log fold change Tl+ flux,[9],0.0134
same,log fold change Tl+ flux,R275C,0.0146
same,log fold change Tl+ flux,R275C/beta1,-0.00993
same,log fold change Tl+ flux,R275C/beta2Delta,-0.021
same,log fold change Tl+ flux,R275C/beta4,-0.0275
same,log fold change Tl+ flux,R275C/Slo1WT/beta2,0.0283
NC(N)=NC(=O)Nc1ccc([N+](=O)[O-])c(Cl)c1,growth inhibition,[1],12%
same,inhibition,[3],-10%
same,growth inhibition,[4],90% (active)
same,outcome,[5],inactive
same,outcome,[6],inactive
same,outcome,[7],inactive
same,outcome,[8],inactive
Cc1ccc(C)c(C=CC(=O)NC2CCC(CN3CCC(c4c[nH]c5ccccc45)CC3)CC2)c1 (stereo not drawn),growth inhibition,[1],55% (active) and 80% (active)
same,inhibition,[2],38% and 46%
same,inhibition,[3],3% and 5%
same,growth inhibition,[4],101% (active) and 102% (active)
same,outcome,[5],inactive
same,outcome,[6],inactive
same,outcome,[7],inactive
same,outcome,[8],inactive

# Reference: PubChem BioAssay
